# Screening results as filed in PubChem BioAssay.
# USP30 block: inhibitors of human USP30 deubiquitinase; Q70CQ3; purified USP30, Ub-rhodamine cleavage fluorescence; inhibition, % at 25 µM; hit rate 5.3% among 47,000
# Target sequence (Q70CQ3 whole entry, looked up): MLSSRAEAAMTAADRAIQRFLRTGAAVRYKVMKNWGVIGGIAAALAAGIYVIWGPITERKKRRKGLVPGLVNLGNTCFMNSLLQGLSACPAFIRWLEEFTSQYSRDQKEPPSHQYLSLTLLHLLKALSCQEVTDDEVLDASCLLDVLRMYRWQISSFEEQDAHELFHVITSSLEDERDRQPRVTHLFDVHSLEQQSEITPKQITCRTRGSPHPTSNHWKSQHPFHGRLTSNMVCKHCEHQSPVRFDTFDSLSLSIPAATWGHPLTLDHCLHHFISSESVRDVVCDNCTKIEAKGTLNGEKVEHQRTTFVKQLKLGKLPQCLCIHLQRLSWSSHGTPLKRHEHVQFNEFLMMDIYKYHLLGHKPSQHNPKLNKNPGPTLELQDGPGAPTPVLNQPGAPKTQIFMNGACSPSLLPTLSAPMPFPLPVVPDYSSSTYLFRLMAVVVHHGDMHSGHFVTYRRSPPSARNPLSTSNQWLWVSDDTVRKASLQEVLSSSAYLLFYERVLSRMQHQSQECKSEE
# USP17 inh: blocks human USP17 ubiquitin-rhodamine cleavage; inhibition, % at 50 µM; hit rate 6.5% among 47,000; purified USP17, Ub-rhodamine cleavage fluorescence, 3 h; AID 1645855
# USP28 block: inhibitors of human USP28 deubiquitinase. purified USP28, Ub-rhodamine cleavage fluorescence, 30 min. inhibition, % at 25 µM. hit rate 3% among 47,000
# Active calls of the source: *; . = no result shown. Most compounds without a hit are left out; they make up all but 11% or so of the library. Cut-off read from the data, not from the text of the source: active = inhibition above about 30%; inactive = the rest.
SMILES,USP30 block,USP17 inh,USP28 block
CCOc1ccccc1NC(=O)Cn1c(=O)n(CCCC(=O)NCc2ccc(C)cc2)c(=O)c2sccc21,37*,83*,36*
CCOc1cccc2nnc(NC(=O)Nc3cccc(F)c3)n12,-6,0,2
CCOC(=O)c1cccc(NC(=O)Cc2csc(-c3ccc(OC)c(OC)c3)n2)c1,-68,-25,5
COc1ccc(Cn2nnc(C(=O)N3CCCCC3)c2-n2cccc2)cc1,-61,30*,-5
CCn1cc(-c2nc(-c3ccccn3)no2)c(=O)c2cc(F)c(N3CCOCC3)cc21,3,6,11
Cc1nn(CC(=O)NCc2ccccc2F)c2ccccc12,29,51*,4
Cc1noc(C)c1COc1cccc(C(=O)Nc2cc(Cl)ccc2-n2cncn2)c1,4,38*,52*
O=S1(=O)C[C@H](NCCc2ccc(Cl)cc2)[C@@H](S(=O)(=O)c2ccccc2)C1,9,-3,-1
O=S(=O)(c1cccc2cccnc12)N1CCN(c2ccc(F)cc2)CC1,30*,13,8
COc1ccccc1C(=O)Nc1ccc([C@@H](O)[C@H]2COCC(=O)N2)cc1,19,6,7
O=c1c(-c2ccc(O)c(O)c2)coc2cc(O)ccc12,-70,-43,3
CCOC(=O)N1CCN(S(=O)(=O)c2ccc(C(=O)Nc3ccc(OC)c4ccccc34)cc2)CC1,28,29,3
Cc1ccc(-c2ccc(C#N)c(SCc3ccccc3)n2)cc1,14,-1,-1
CC1(C(=O)NCc2ccccc2)Cn2c(cc3ccccc32)C(=O)N1Cc1cccnc1 (centres undefined),-31,12,8
CCC1CN(S(=O)(=O)c2ccc3c(c2)NC(=O)CCS3)c2cc(C)ccc2O1 (centres undefined),43*,20,13
N#Cc1ccc(C(=O)Nc2ccc3c(N4CCCC4)ncnc3c2)cc1,-12,31*,-2
O=C1NCCCCC1N1CCN(S(=O)(=O)c2ccc(F)c(Cl)c2)CC1 (centres undefined),-41,.,-7
Cc1cccc(Nc2nc(C)cc(=O)n2CC(=O)Nc2ccccc2)c1,30*,20,7
Cc1ccccc1NC(=O)Nc1ccccc1OCc1cc(=O)n2ccccc2n1,42*,50*,20
COc1ccc(S(=O)(=O)c2c(C(=O)N3CCC(C)CC3)cnc3ccc(F)cc23)cc1,20,19,11
CCc1ccccc1NC(=O)CSc1nnc(-c2ccccn2)n1-c1ccc(C)cc1,35*,2,8
COc1ccc(/C=C/C(=O)Nc2cccc(S(=O)(=O)Nc3ccccc3Cl)c2)c(OC)c1,69*,7,52*
O=C(NC1CCN(c2cc(-c3ccc(Cl)cc3)[nH]n2)C1)c1ccccn1 (centres undefined),15,22,-7
CCC1Oc2ccccc2C(=O)N(Cc2ccccc2Cl)C1=O (centres undefined),24,15,17
O=C(NCCC1=CCCCC1)c1cnn2c3c(cnc12)CCCCCC3,38*,20,28
SMILES,USP30 block,USP17 inh,USP28 block
Cc1cc2c3c([nH]c2cc1S(=O)(=O)Nc1c(C)cccc1C)CCCC3=O,-114,-37,-39
COc1ccc(S(=O)(=O)N2CCN(c3c(C)n(C)c(=O)n(C)c3=O)CC2)cc1OC,25,8,4
Cc1cccc(O)c1C(=O)O[C@H](C)c1cccc2nc3c(C(=O)O)cccc3nc12,-2,38*,13
CN(CC(=O)N1CCC(Cc2ccccc2)CC1)Cc1ccccc1,10,6,7
CC(=O)c1ccc(NC(=O)CN(CC(=O)Nc2ccc(C(C)=O)cc2)Cc2ccccc2)cc1,.,12,.
Cc1nc2ccc(NC(=O)c3cn(-c4ccccc4)nc3-c3cccnc3)cc2s1,-115,-18,4
CCN1CCn2c(nc3cc(C(=O)NC4CCCC4)ccc32)C1=O,-19,-15,-2
COc1ccc(NC(=O)CCc2c(C)nc3c(c2C)c(=O)n(C)c(=O)n3C)cc1,-2,4,-5
Cc1ccc(Sc2c(C(F)(F)F)[nH]n(-c3ccccc3)c2=O)cc1,28,33*,7
COc1ccc(S(=O)(=O)c2cnc3cc4c(cc3c2N2CCN(C)CC2)OCCO4)cc1,-46,-23,-22
COc1ccc(NCc2nnc(SCC(=O)Nc3cccc4ccccc34)n2C)cc1,19,20,6
Cc1cnc(C(=O)N2CC[C@@H]3CN(CC(C)C)S(=O)(=O)[C@@H]3CC2)cn1,6,6,2
COc1ccc(-c2cncc(-c3cc(NCc4ccc(Cl)cc4)nc(C)n3)c2)cc1,18,8,1
Cn1ccc(-c2cc(C(=O)N3CCC(O)CC3)c3ccccn23)n1,-395,-90,-85
CCN1CCN(c2nc3ncn(CC(=O)NC(C)C)c(=O)c3s2)CC1,-1,1,-1
CCC(C)C(=O)NC(=NCCc1c[nH]c2ccccc12)Nc1nc(C)cc(C)n1 (centres undefined),-19,-13,-8
Cc1nnn(-c2ccccc2)c1C(=O)NC1CC1,.,3,.
